For assay [1], the target named is Tyrosine-protein kinase SYK (Homo sapiens) (UniProt P43405). The following applies: at 10 µM.
Assay [2] has as its target T1, Mitogen-activated protein kinase kinase kinase 7 (Homo sapiens) (UniProt O43318).
T1 sequence (whole entry): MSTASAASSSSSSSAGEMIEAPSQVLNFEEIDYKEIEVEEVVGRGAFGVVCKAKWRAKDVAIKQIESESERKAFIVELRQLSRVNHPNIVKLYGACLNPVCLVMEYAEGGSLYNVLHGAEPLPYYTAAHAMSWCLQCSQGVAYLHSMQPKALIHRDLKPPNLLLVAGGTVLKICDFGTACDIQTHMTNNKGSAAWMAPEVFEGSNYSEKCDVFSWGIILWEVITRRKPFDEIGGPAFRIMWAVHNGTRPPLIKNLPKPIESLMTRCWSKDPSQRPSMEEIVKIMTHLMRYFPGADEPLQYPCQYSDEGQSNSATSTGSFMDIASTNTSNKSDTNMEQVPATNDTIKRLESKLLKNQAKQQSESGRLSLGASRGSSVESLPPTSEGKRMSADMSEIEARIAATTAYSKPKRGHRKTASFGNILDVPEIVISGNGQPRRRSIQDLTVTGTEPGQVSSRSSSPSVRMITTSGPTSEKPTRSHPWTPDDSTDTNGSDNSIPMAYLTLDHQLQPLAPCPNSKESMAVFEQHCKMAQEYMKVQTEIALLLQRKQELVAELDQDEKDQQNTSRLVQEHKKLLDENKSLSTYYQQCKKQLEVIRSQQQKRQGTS
The following applies: at 10 µM.

Assay [3] concerns the target T2, Serine/threonine-protein kinase TAO1 (Homo sapiens) (UniProt Q7L7X3).
T2 sequence (whole entry): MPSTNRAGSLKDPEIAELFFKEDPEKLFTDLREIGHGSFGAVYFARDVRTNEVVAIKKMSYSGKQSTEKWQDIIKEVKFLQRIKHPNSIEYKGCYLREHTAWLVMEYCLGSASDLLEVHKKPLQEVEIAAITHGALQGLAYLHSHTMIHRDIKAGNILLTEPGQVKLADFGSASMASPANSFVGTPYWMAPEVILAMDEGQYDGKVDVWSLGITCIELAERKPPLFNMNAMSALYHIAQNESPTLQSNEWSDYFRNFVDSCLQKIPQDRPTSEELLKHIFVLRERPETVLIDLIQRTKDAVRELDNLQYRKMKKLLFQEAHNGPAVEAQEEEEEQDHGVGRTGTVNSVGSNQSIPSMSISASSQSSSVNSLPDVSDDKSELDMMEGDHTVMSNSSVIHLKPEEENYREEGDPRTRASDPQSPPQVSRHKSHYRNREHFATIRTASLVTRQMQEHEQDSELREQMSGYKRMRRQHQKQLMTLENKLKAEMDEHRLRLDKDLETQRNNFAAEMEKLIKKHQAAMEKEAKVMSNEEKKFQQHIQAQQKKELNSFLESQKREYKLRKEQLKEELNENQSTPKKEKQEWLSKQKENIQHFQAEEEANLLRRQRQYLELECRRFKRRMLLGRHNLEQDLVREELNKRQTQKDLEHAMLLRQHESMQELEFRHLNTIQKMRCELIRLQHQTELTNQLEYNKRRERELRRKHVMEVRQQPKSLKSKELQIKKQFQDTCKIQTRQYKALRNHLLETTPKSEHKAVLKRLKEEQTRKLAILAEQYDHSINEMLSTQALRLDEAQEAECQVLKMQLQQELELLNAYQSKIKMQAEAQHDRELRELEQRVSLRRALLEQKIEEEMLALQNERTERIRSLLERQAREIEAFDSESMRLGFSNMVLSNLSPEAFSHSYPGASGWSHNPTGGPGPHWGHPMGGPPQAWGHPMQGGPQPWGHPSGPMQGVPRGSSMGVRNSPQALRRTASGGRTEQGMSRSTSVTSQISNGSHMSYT
The following applies: at 10 µM.

Assay [4] concerns the target T3, Serine/threonine-protein kinase TAO3 (Homo sapiens) (UniProt Q9H2K8).
T3 sequence (whole entry): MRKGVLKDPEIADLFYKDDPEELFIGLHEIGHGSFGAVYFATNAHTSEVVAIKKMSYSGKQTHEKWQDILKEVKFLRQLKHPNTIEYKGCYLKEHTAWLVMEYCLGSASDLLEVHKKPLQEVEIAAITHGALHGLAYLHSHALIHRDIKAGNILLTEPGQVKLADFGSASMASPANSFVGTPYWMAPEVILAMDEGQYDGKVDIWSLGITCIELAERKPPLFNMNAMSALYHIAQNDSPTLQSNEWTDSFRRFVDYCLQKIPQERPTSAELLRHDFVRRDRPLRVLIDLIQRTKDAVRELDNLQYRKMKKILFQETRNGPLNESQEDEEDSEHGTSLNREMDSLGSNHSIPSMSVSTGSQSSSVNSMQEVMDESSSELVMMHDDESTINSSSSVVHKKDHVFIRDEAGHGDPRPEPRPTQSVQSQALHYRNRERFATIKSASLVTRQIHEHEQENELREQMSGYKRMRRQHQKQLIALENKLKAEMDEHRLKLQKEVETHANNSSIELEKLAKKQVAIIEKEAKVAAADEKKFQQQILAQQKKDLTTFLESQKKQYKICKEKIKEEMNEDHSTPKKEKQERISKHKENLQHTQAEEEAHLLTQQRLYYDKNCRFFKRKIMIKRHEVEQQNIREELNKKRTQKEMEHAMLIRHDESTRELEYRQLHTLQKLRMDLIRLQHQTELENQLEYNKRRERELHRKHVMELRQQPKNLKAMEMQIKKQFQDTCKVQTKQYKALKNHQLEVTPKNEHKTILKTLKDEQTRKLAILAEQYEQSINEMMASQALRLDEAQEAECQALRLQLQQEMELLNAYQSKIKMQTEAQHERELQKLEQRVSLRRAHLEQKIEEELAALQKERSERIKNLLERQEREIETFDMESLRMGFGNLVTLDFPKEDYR
The following applies: at 1 µM.

The target of assay [5] is T3, Serine/threonine-protein kinase TAO3 (Homo sapiens). The following applies: at 10 µM.
The target in assay [6] is T4, Serine/threonine-protein kinase TBK1 (Homo sapiens) (UniProt Q9UHD2).
T4 sequence (whole entry): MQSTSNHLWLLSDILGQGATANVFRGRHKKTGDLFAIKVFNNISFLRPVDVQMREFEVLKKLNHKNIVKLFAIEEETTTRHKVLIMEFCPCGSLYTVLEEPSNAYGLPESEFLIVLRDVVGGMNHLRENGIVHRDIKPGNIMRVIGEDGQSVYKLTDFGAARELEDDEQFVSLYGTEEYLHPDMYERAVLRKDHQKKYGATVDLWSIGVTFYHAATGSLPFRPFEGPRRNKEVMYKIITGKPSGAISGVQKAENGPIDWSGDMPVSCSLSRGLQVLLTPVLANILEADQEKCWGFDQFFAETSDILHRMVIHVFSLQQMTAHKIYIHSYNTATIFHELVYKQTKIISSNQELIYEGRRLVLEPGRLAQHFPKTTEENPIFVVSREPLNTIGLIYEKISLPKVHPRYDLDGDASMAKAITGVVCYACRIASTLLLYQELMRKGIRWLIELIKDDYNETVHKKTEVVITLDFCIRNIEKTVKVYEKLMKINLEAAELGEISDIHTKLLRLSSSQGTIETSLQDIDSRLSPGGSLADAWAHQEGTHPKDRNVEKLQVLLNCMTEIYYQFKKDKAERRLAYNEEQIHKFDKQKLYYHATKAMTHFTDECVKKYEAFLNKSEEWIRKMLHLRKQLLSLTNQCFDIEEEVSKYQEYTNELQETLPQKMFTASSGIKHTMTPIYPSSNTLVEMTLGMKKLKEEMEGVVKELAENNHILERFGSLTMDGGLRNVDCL
The following applies: at 1 µM.

Assay [7] concerns the target T4, Serine/threonine-protein kinase TBK1 (Homo sapiens). The following applies: at 10 µM.
In assay [8] the target is T5, Inhibitor of nuclear factor kappa-B kinase subunit alpha (Homo sapiens) (UniProt O15111).
T5 sequence (whole entry): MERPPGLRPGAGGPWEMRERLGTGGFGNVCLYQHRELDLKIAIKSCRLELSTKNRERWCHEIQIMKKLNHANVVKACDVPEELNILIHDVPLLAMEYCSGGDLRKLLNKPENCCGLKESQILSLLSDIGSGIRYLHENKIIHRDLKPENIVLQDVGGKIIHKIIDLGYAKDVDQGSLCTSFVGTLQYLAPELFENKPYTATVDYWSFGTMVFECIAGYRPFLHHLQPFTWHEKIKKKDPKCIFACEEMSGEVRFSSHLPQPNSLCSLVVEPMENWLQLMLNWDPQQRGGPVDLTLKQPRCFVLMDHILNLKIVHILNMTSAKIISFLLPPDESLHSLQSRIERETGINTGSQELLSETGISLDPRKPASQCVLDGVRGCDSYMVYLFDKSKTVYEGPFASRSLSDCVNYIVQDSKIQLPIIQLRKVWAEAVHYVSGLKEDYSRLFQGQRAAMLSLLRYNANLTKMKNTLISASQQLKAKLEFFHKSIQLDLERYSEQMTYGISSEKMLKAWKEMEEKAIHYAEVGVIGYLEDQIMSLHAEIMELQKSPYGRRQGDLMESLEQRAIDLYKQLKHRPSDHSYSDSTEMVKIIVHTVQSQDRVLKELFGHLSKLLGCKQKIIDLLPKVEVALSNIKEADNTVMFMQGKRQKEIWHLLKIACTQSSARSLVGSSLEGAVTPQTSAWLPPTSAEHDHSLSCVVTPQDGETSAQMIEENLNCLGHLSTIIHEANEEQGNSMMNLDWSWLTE
The following applies: at 1 µM.

Assay [9] addresses T5, Inhibitor of nuclear factor kappa-B kinase subunit alpha (Homo sapiens). The following applies: at 10 µM.
Assay [10] addresses T1, Mitogen-activated protein kinase kinase kinase 7 (Homo sapiens). The following applies: at 1 µM.
The target in assay [11] is T2, Serine/threonine-protein kinase TAO1 (Homo sapiens). The following applies: at 1 µM.
The target in assay [12] is T6, Serine/threonine-protein kinase TAO2 (Homo sapiens) (UniProt Q9UL54).
T6 sequence (whole entry): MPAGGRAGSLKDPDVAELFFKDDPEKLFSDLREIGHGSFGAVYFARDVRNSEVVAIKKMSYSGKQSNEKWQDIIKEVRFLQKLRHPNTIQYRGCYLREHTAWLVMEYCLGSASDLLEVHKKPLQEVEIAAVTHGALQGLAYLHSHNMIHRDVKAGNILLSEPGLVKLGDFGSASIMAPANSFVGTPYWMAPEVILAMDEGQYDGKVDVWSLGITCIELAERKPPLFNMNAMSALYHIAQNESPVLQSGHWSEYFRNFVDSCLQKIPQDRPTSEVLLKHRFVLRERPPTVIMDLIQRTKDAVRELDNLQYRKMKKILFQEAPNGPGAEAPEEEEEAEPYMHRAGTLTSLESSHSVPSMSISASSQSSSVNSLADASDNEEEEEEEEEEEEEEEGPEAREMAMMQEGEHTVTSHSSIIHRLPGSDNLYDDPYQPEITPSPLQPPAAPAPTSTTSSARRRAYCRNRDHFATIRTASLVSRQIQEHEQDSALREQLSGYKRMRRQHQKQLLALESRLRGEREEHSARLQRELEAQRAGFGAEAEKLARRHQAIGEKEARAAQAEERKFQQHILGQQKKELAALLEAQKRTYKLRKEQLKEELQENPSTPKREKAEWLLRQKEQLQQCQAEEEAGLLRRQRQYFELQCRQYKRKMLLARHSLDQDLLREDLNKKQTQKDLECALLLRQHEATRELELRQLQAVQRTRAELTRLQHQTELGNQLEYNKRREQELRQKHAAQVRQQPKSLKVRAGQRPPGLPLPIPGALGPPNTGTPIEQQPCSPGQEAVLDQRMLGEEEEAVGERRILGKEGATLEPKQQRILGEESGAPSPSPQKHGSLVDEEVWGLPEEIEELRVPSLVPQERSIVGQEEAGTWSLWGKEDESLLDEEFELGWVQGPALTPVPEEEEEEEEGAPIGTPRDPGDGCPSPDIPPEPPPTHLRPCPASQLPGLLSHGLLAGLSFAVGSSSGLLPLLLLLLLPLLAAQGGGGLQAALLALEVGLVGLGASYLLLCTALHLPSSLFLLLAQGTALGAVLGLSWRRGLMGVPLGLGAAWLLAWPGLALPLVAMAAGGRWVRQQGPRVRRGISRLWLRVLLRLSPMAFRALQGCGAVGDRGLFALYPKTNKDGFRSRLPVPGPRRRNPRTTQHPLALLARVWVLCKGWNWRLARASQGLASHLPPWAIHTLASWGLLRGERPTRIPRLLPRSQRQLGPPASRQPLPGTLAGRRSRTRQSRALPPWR
The following applies: at 1 µM.

In assay [13] the target is T6, Serine/threonine-protein kinase TAO2 (Homo sapiens). The following applies: at 10 µM.
In assay [14] the target is T7, TGF-beta receptor type-1 (Homo sapiens) (UniProt P36897).
T7 sequence (whole entry): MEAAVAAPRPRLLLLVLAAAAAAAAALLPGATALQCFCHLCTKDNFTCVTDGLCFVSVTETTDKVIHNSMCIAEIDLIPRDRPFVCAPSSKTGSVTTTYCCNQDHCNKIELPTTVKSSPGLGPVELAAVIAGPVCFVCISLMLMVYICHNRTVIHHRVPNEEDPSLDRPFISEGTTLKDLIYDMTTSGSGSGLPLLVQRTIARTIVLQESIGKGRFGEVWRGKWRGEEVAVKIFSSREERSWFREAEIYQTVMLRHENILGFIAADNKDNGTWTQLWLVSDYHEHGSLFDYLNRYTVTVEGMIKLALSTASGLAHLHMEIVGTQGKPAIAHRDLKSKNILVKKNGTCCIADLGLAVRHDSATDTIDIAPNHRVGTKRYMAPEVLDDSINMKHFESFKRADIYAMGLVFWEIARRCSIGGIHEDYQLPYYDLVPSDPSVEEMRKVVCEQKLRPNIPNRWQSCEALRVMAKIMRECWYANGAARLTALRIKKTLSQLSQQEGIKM
The following applies: at 1 µM.

Assay [15] deals with T7, TGF-beta receptor type-1 (Homo sapiens). The following applies: at 10 µM.
Assay [16] concerns the target Insulin-like growth factor 1 receptor (Homo sapiens) (UniProt P08069). The following applies: at 1 µM.
Assay [17] has the same target. The following applies: at 10 µM.

Here are results for 2 molecules from ChEMBL document CHEMBL2218924, “A broad activity screen in support of a chemogenomic map for kinase signalling research and drug discovery” (Biochem J, 2013).

Sequence of Insulin-like growth factor 1 receptor (Homo sapiens) (P08069 31-736 limits assumed): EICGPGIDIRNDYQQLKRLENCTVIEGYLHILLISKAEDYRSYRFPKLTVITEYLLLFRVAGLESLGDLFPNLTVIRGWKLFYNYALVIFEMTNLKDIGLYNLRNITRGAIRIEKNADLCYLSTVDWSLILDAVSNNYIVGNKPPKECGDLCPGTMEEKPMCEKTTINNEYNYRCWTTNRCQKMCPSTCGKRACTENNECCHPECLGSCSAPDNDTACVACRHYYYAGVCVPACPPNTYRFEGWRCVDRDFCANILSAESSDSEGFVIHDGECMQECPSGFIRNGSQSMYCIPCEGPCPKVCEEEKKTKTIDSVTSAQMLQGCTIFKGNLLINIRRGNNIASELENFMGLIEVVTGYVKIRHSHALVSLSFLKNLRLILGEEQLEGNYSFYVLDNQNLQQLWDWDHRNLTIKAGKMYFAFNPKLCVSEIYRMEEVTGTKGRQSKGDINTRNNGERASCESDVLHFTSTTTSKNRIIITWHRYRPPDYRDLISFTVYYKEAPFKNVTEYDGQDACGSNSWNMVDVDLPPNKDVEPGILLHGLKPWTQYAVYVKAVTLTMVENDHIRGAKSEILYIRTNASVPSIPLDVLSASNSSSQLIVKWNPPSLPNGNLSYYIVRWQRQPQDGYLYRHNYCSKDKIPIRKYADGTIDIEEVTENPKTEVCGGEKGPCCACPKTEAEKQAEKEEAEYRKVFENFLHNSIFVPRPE
Sequence of Insulin-like growth factor 1 receptor (Homo sapiens) (P08069 741-1367 limits assumed): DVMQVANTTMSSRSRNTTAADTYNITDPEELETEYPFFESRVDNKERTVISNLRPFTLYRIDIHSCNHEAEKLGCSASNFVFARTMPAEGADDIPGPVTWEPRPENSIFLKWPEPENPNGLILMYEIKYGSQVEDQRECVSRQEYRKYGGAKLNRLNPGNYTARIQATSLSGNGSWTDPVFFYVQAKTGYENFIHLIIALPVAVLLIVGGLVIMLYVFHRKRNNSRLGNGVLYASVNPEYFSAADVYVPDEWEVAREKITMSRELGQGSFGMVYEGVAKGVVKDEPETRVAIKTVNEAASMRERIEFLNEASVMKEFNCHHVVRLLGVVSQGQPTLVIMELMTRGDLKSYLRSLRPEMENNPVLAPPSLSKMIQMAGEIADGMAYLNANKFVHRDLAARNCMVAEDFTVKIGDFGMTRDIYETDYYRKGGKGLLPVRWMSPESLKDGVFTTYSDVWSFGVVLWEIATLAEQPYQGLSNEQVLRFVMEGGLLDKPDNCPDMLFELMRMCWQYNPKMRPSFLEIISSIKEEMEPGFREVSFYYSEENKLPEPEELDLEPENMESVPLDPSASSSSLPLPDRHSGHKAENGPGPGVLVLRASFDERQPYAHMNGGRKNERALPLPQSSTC

For the molecule `O=C1NC(=O)C(c2cn(CCCn3ccnc3)c3ccccc23)=C1Nc1ccccc1`, the residual activity was found to be 67% in [1]; 66% in assay [2]; 37% in [3]; 63% in assay [4]; 19% in [5]; 22% in assay [6]. The values for the residual activity in assay [7], in [8] and in assay [9] were 9%, 112% and 103%, respectively.

For the molecule `CCCCc1c(-c2ccc(O)cc2)[nH]c2nccnc12`, the residual activity was 66% in assay [1]; 90% in assay [10]; 89% in assay [2]; 36% in assay [11]; 7% in assay [3]; 35% in assay [12]. Moreover, the residual activity stood at 30% in [13]; 62% in assay [4]; 68% in assay [5]; 70% in assay [6]; 35% in [7]; 91% in assay [14]. Besides, the residual activity in assay [15] is 46%; in [16], 65%; in assay [17] it was 66%; in assay [8] it was 90%; in [9] it was 81%.
